Data taken from PubChem BioAssay (NCI).
The panel holds about 83,000 compounds, 20% with a hit somewhere; the sample as a whole holds those more often.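 Compound tested at a single concentration for 48 hours in 96-well plates; a percent growth value below 10 was scored as active.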 Unmarked numbers belong to inactive results.

Each molecule was assayed on NCI-H226 lung (assay: NCI-60 one-dose screen, 48 h (100 = growth as untreated, 0 = no growth, -100 = all killed)). Conditions: 10 µM.

Row | Compound | growth [%]
1 | Nc1nc2c(c(-c3nc(N)nc4c3CCc3ccccc3-4)n1)CCc1ccccc1-2 | 89.9
2 | CCOC(=O)CCCS(C)(=O)=O | 109
3 | COc1ccccc1NC(=O)C1=C(C)NC(C)=C(C(=O)Nc2ccccc2OC)C1c1cccc([N+](=O)[O-])c1 | 74.7
4 | O=C(c1ccccc1)C1CCC1 | 102
5 | CCOC(=O)C(=O)C=P(c1ccccc1)(c1ccccc1)c1ccccc1 | 108
6 | O=[N+]([O-])c1cccc(C(F)(F)F)c1 | 98.5
7 | CCCC(=O)Nc1ccc2c(c1)CN1C(=O)c3ccccc3C1=N2 | 100
8 | CC(C)=NNc1ccc([N+](=O)[O-])cc1[N+](=O)[O-] | 98.3
9 | CC(=O)OCC1=CC2OC(=O)C3=COC(OC4OC(CO)C(O)C(O)C4O)C1C32 (stereo not given) | 105
10 | COc1nc(N)nc2c1ncn2C1OC(CO)CC1O (stereo not given) | 103
11 | Nc1ccc(C(=O)c2ccc(N)c(Br)c2)cc1Br | 65.3
12 | CO[C@H]1C[C@@H]2CC[C@@H](C)[C@@](O)(O2)C(=O)C(=O)N2CCCC[C@H]2C(=O)O[C@H]([C@H](C)C[C@@H]2CC[C@@H](O)[C@H](OC)C2)CC(=O)[C@H](C)C=C(C)[C@@H](O)[C@@H](OC)C(=O)[C@H](C)C[C@H](C)/C=C/C=C/C=C1C | 62.2
13 | CC(=O)OCCC(C)CCC=C(C)C (stereo not given) | 105
14 | CCOC(=O)c1cc(/C=C/c2cccc(Cl)c2)on1 | 95.1
15 | COC(=O)C(C)Oc1ccc(OC#N)cc1 (stereo not given) | 97.3
